Source: PubChem BioAssay (National Center for Advancing Translational Sciences (NCATS))
DT40 TDP1 no CPT: qHTS for Inhibitors of human tyrosyl-DNA phosphodiesterase 1 (TDP1): qHTS in cells in absence of CPT; DT40 Tdp1-/- hTDP1 cells, no CPT, ATP luminescence, 48 h; Potency, µM (doses to about 46.2 µM), inactives show at the top dose activity change, negative = growth inhibition, actives largely listed as inhibitors; 420,000 tested, 15% active; AID 686978, 2013; further: potency means the concentration at half of the fitted maximal effect; on the % scale 0 is the no-effect control and ±100 the full control effect; nearly all actives have a fitted effect of over 55% in size
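Growth of hTDP1-complemented DT40 Tdp1-knockout cells is measured by ATP luminescence after at least 48 hr compound exposure at 37 °C, with DMSO substituting for the 20 nM CPT used in the parallel screen.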
IL-1B inflam inh: qHTS for Inhibitors of Inflammasome Signaling: IL-1-beta AlphaLISA Primary Screen; THP-1 LPS/ATP IL-1B secretion, AlphaLISA, 16 h; active compounds read low; activity change, % at 57.5 µM; 360,000 tested, 4.7% active; in the data active means activity change below about -50%; inconclusive means mostly about -30% to -49%; further: on the % scale 0 is the no-effect control and ±100 the full control effect
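Secreted IL-1B measured by AlphaLISA bead assay after 16 h compound exposure of THP-1 cells; compounds (final up to 57.5 uM) added 1 h before LPS (250 ng/mL) and ATP (1.25 mM) stimulation; lower signal means less secretion.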
D3 ag: qHTS of D3 Dopamine Receptor Agonist: qHTS; D(3) dopamine receptor (Homo sapiens), P35462; D3R DiscoveRx beta-arrestin cells, luminescence, 90 min; max activation, %; 410,000 tested, 0.58% active; AID 652048, 2013; in the data active means max activation above about 30%; further: 0% is about no effect
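Cells at 1500/well, incubated overnight, then treated with pinned compounds (dopamine as control) for 90 min at 37 degrees C. DiscoveRx reagent added for 30 - 60 minutes at room temperature; luminescence read.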
ClpP mod: qHTS Assay for Activators of ClpP. ATP-dependent Clp protease proteolytic subunit (Bacillus subtilis (strain 168)), P80244. purified B. subtilis ClpP, FRET peptide cleavage, 20 min. Potency, µM (highest dose often 57.5 µM), without a hit: at the highest dose activity change, negative = active. 340,000 tested, 1.9% active. AID 651965, 2013; active means well fitted falling curve with a large enough effect; inconclusive means small, poorly fitted or top-dose-only effect; inactive means no such curve, though single readings can be large or run the other way; further: potency means the concentration at half of the fitted maximal effect; the source files actives as falling curves though it sought activators and does not explain the sign; nearly all actives have a fitted effect of over 65% in size
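FRET quenching reversal measured ClpP activation: 10 microg/mL B. subtilis ClpP at pH 8 with the FRET-FV decapeptide, read at 430 nm after 320 nm excitation. The 20-min minus 0-min signal was scaled between DMSO/no-enzyme wells and ADEP (5.8 microM final).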
D3 antag: qHTS of D3 Dopamine Receptor Antagonist: qHTS; D(3) dopamine receptor (Homo sapiens), P35462; D3R cells, DiscoveRx beta-arrestin luminescence, antagonist mode; active compounds read low; max response, negative = inhibition, %; 360,000 tested, 2.5% active; AID 652054, 2013; in the data active means max response below about -50%; inconclusive means no clear call, values can overlap the other calls; further: on the % scale 0 is the no-effect control and ±100 the full control effect
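Cells expressing the human receptor were seeded at 1500 cells/well, incubated overnight at 37 degrees C in 5% CO2, then exposed to library compounds with dopamine controls for 90 minutes at 37 degrees C before luminescent detection.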
TDP1 cell CPT: qHTS for Inhibitors of human tyrosyl-DNA phosphodiesterase 1 (TDP1): qHTS in cells in presence of CPT; Potency, µM (titrated, usually from 46.2 µM), without a hit: at the highest dose activity change, negative = growth inhibition, most hits filed as inhibitors; chicken DT40 Tdp1-/-;hTDP1 cells + 20 nM CPT, ATP luminescence, 48 h; 420,000 tested, 12% active; further: potency means the concentration at half of the fitted maximal effect; on the % scale 0 is the no-effect control and ±100 the full control effect; nearly all actives have a fitted effect of over 55% in size
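Chicken DT40 Tdp1-/- cells stably complemented with human TDP1 were seeded at 400 cells/well in medium containing 20 nM camptothecin, exposed to pin-transferred compounds, and grown at 37 °C for at least 48 hr. Viability was read as ATP luminescence.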
The depositor's hits bear a star; i = inactive; ? = inconclusive; · = no result given. Most compounds without a hit are left out; they make up all but 21% or so of the library. Unless noted, the call rests on the fitted dose curve; in most records, active means well fitted inhibition curve with a large enough effect; inconclusive means small, poorly fitted or top-dose-only effect; inactive means flat fitted curve, though single readings scatter.

SMILES | DT40 TDP1 no CPT | IL-1B inflam inh | D3 ag | ClpP mod | D3 antag | TDP1 cell CPT
COc1ccc(CCN2CC(C(=O)N3CCC(OC)CC3)CCC2=O)cc1 (configuration not stated) | -2% | -16 | 5 | 2% | 4 | 4%
CCCN(CC(=O)Nc1ccccc1C)C(=O)C1CCN(c2ncnc3sc(C)c(C)c23)CC1 | 10µM* | -14 | 1 | 1% | 26 | 21µM*
Cc1cccc(NC(=O)CSc2ncc(-c3ccc(Br)cc3)[nH]2)c1 | ? | · | -9 | 2% | · | 23µM*
CC(=O)NCCC(=O)N(Cc1ccccc1)c1nc2c(C)cccc2s1 | 5% | ? | 0 | -1% | -14 | -26%
CCN(CC)CCNCc1cc(Cl)c(OCC(=O)Nc2ccccc2)c(OC)c1 | 23µM* | -25 | 0 | 2% | -2 | ?
CCc1nn2c(=O)c(S(=O)(=O)Nc3ccc(OC)c(Cl)c3)c(C)nc2s1 | ? | · | 5 | -1% | · | -27%
COc1ccc(COc2ccc(S(=O)(=O)N3CCCC3)cc2C(N)=O)cc1F | -13% | -1 | -28 | 0% | -20 | -20%
N#Cc1nc(-c2ccccc2)oc1NCCCn1ccnc1 | 15% | 24 | 1 | 4% | 6 | 0%
O=C(NCCC1CCCCN1S(=O)(=O)c1ccc(F)cc1)C(=O)Nc1ccccc1F (configuration not stated) | 26µM* | 7 | -2 | · | -3 | ?
Cn1c(-c2ccccc2)cnc1NCc1ccc(-c2ccccc2)cc1 | ? | 16 | -8 | -4% | -10 | 26µM*
COC(=O)CSc1nc2cc(C)ccc2cc1C#N | 16µM* | 0 | 8 | -7% | -9 | 18µM*
CC(C)(C)OC(=O)N1CCC(c2c(C(=O)N3CCN(C4CCCCC4)CC3)cnn2-c2cccc(Cl)c2)CC1 | 23µM* | · | -13 | -1% | · | 16µM*
Cc1cc(-n2c(C)nc3ccccc3c2=O)ccc1NC(=O)c1cccc([N+](=O)[O-])c1 | 12µM* | · | -9 | 1% | · | 16µM*
COc1ccc(N2CC(NC(=O)C3CCCC3)CC2=O)cc1OC (configuration not stated) | -3% | · | -15 | 1% | · | -13%
Cc1ccc(-c2n[nH]c3c2C(c2cccs2)N(c2ccc(Cl)cc2)C3=O)cc1 (configuration not stated) | ? | · | 4 | 3% | · | 16µM*
CCN(CC)CCSc1nnc2c3cc(F)ccc3n(C)c2n1 | ? | · | -26 | -1% | · | -23%
CC(=O)Nc1ccc(S(=O)(=O)Nc2cccc(-c3nc4cc(C)ccc4o3)c2)cc1 | 21µM* | 9 | 4 | 0% | 28 | 21µM*
C=CCCOc1ccccc1C(N)=O | -23% | 12 | 1 | · | 7 | -21%
COCCNC(=S)NCc1ccc2[nH]c3c(c2c1)CCCC3 | -26% | 13 | -1 | -5% | -16 | -15%
FC(F)(F)c1nc(-c2cccs2)ncc1-c1nnnn1-c1ccc(Cl)cc1 | 2.9µM* | -27 | 29 | 35µM* | -19 | 4.1µM*
CCC(C)(C)NC(=O)C(c1ccc(C)cc1)N(CC1CCCO1)C(=O)CCC(=O)Nc1ccccn1 (configuration not stated) | -8% | -1 | -3 | · | -3 | -16%
O=C(c1ccc2c(c1)OCO2)C1CCCN(C2CCN(CCc3ccccc3)CC2)C1 (configuration not stated) | 21µM* | -76* | -26 | · | -84* | 18µM*
COc1ccc(-n2ncc(C(=O)NCc3ccc4c(c3)OCO4)c2C2CCN(C(=O)OC(C)(C)C)CC2)cc1 | ? | · | -2 | -2% | · | 16µM*
Cc1cccc(C)c1NC(=O)C1(C)CN(S(C)(=O)=O)CC(=O)N1Cc1cccs1 (configuration not stated) | 5% | 0 | 1 | 0% | 25 | ?
CC(=O)Nc1cc[n+](C(C)C(=O)c2ccc(Br)cc2)cc1 (configuration not stated) | ? | 15 | -16 | · | -84* | -22%
SMILES | DT40 TDP1 no CPT | IL-1B inflam inh | D3 ag | ClpP mod | D3 antag | TDP1 cell CPT
CC(=O)c1ccc(N2CCN(C(=O)CN3C(=O)NC4(CCCCC4)C3=O)CC2)c(F)c1 | -18% | 0 | -15 | -1% | 6 | -24%
Cc1ccc(NC(=O)CSc2nnc(CNC(=O)C34CC5CC(CC(C5)C3)C4)n2-c2ccc(F)cc2)cc1 | ? | -13 | -5 | 1% | 2 | 16µM*
O=C(NCc1nc2ccccc2[nH]1)c1c(F)c(F)c(F)c(F)c1F | 18% | -78* | 5 | · | 17 | -2%
CCOC(=O)c1c(-c2ccc(C)cc2)csc1NC(=O)CCN1CC(C)OC(C)C1 (configuration not stated) | 26µM* | -6 | -2 | -7% | -1 | ?
Nc1c(C(=O)c2ccc(Cl)cc2)sc2c1c(=O)[nH]c(=O)n2-c1ccccc1 | 0% | 51 | -12 | -2% | -17 | 14%
COc1ccc(N2CCN(C(=O)CSc3nnnn3-c3ccc4c(c3)OCCO4)CC2)cc1 | ? | -59* | 14 | 6% | 16 | ?
Cc1ccc[n+](CC(=O)/C=C2\N(C)c3ccccc3C2(C)C)c1 | 1.6µM* | -3 | 0 | 0% | 1 | 1.2µM*
CC(C)C1=CC2=CCC3[C@@](C)(CCC[C@@]3(C)C(=O)O)C2CC1 (some centres not stated) | -7% | · | · | · | · | 6%
O=C(Nc1cccnc1Cl)C1CCCN(c2ncnc3c2nc2n3CCCCC2)C1 (configuration not stated) | ? | 0 | -2 | 1% | 27 | ?
Cc1ccc(NC(=O)C2(S(=O)(=O)c3ccc(C)cc3)CC2)cc1 | ? | -11 | -2 | -2% | ? | -17%
Cc1nc2cc(NC(=O)NCc3ccc4c(c3)OCO4)ccc2o1 | -11% | -9 | -6 | -1% | 9 | -5%
CC(=O)OCCN1C(=O)c2ccc(-c3nc4ccccc4c(=O)o3)cc2C1=O | ? | 39 | 16 | · | 28 | ?
Cc1ccc(C(=O)NCC(=O)NCC(c2cccs2)N(C)C)cc1C (configuration not stated) | -2% | 9 | -12 | -4% | -9 | -19%
